The values that follow come from PubChem BioAssay.

Structures are written as SMILES. Active and inactive are the calls of the source.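 The calls were made as follows, unless noted: active = NADPH fluorescence slope more negative than the mean of all samples by about 3 SD, 99.7% confidence; inactive = the rest.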

Test [1] in a line: inhibitors of TNFa-induced NFkB p65 translocation, primary screen, imaging, HUVEC, MLSMR starter and 10KST1 sets (AID 438;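 active = inhibition above 20% together with a positive visual image hit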;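 also: compound added about 3h40 before a 20 min TNFalpha stimulation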;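 as to inhibition: signal is the nuclear over cytoplasmic p65 intensity ratio per well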). The note with it: HUVEC TNFa-induced p65 nuclear translocation; cell count: measured here: nuclei count (cytotoxicity indicator), at 2.08 µM; inhibition: at 2 µM, stronger effect = higher value, 0% TNFa-plus-vehicle, 100% no-TNFa wells.
Test [2] is described as follows: reduction of polyQ htt aggregates in cells – imaging, exon1htt(103Q)mCFP cells, high-content imaging, primary screen (AID 483;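 active = visual image review flags a hit and inhibition of aggregation exceeds 20%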;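 also: compound exposure lasted 3 days before fixation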;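 as to nuclei count: percent of the per-plate median nuclei count of sample wells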). The note with it: exon1htt(103Q)mCFP cell line, aggregate imaging, at 2 µM; inhibition of aggregation: stronger effect = higher value; nuclei count: measured here: cell count, toxicity.
Test [3] in a line: endothelial E-selectin expression blockers – imaging, HUVEC, immunofluorescence, MLSMR starter and 10KST1 sets, primary screen (AID 487;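 active = visually confirmed hit in the image check and inhibition above 20%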;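 as to inhibition: signal is fraction of cell area covered by stained E-selectin grains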;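 as to nuclei count: 100% = median nuclei count of all wells on the same plate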). The note with it: HUVEC TNFalpha-induced E-selectin immunofluorescence imaging, at 2 µM; inhibition: stronger effect = higher value; nuclei count: measured here: cell number, toxicity.
Test [4] deals with Voltage-gated potassium channel subunit beta-2 (Rattus norvegicus) (UniProt P62483). Kind of test: inhibitors of rat Kvbeta2 reductase activity – biochemical, NADPH fluorescence, primary screen (AID 622;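 active = fluorescence slope higher than the sample average by over 3 SD, cut at about -0.22 in these data, passing the limit was not always enough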;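 also: slope of raw intensity against log time taken from 70 to 1610 s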). The note with it: recombinant KvBeta, 4-cyanobenzaldehyde reduction, at 10 µM, stronger effect = higher value.
The target is the same in test [5]. Kind of test: enhancers of rat Kvbeta2 NADPH turnover – biochemical, NADPH fluorescence, primary screen (AID 623).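 Also: fluorescence intensity change per second fitted from 20 to 320 s.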 The note with it: Recombinant KvBeta, NADPH fluorescence decrease slope, 10 min; at 10 µM; stronger effect = lower value.
For test [6], the target named is Alpha-2C adrenergic receptor (Homo sapiens) (UniProt P18825). In words: compounds altering alpha2C-coupled GIRK flux – cell-based, HEK293 alpha2C/GIRK1/2, thallium flux, primary screen (AID 624;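 active = fluorescence slope after compound addition differing from the mean of all screened samples at 99.7% confidence, in either direction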;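 also: slope of fluorescence ratio to pre-addition baseline per second over 15 to 24 s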). The note with it: thallium flux BTC fluorescence, at 10 µM, actives lie on both sides.
The nature of test [7]: blockers of RIG-like receptor reporter activation – cell-based, Sendai virus stimulus, luciferase, 10K MLSCN set, TLR/RLR signaling modifier project, primary screen (AID 602276;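 active = inhibition at or above 50% at 10 µM; inactive = inhibition below 50%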;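 also: firefly luciferase from ISG56 promoter only with Renilla not read in this screen; 0% = Sendai virus plus DMSO and 100% = medium plus DMSO without virus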). The note with it: HEK293 RL24 IRF3 luciferase reporter, at 10 µM, stronger effect = higher value. A general note: Reporter assays use an easily measured gene product as a stand-in for the process of interest.

A short description of test [8]: TLR3 IRF3 reporter activation blockers – cell-based, poly I:C stimulus, luciferase, 10K MLSCN set, primary screen (AID 602277;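 active = inhibition of the reporter signal at or above 50%; inactive = inhibition below 50%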). The note with it: HEK293-TLR3 RL24 IRF3 luciferase reporter, at 10 µM, stronger effect = higher value.

Chain of Voltage-gated potassium channel subunit beta-2 (Rattus norvegicus) (P62483 whole entry, looked up): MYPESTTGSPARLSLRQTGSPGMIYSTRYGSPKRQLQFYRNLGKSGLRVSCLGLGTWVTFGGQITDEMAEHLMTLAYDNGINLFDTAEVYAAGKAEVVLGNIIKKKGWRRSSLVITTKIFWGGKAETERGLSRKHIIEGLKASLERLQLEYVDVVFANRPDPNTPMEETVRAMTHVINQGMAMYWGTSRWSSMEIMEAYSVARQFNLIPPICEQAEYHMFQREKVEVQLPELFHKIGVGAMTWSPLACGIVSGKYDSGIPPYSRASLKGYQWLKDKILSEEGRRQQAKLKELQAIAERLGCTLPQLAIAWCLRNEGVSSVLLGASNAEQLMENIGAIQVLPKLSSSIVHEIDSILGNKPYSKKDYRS
Chain of Alpha-2C adrenergic receptor (Homo sapiens) (P18825 whole entry, looked up): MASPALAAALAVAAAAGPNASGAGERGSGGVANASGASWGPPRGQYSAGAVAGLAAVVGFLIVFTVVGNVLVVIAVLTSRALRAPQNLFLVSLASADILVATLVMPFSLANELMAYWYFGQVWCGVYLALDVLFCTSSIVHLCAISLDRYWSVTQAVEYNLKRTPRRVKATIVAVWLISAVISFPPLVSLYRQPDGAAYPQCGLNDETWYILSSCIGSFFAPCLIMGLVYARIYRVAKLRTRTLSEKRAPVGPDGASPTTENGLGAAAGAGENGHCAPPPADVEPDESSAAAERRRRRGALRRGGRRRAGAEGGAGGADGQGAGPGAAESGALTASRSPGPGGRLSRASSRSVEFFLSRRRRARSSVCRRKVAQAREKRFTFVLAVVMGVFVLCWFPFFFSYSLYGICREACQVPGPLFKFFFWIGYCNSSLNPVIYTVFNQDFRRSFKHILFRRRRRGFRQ

For the molecule `CCC(C)(C(=O)NC1CCCCC1)N(Cc1ccco1)C(=O)c1ccc2c(c1)OCO2` (centres undefined), in test [1], the cell count came out at 593. The inhibition in test [1] is -9.3% (inactive); in test [3], 25.6% (inactive); in test [7], 21.1% (inactive); in test [8], 49.5% (inactive). In test [2], the inhibition of aggregation is -2.7% (inactive). In addition, the nuclei count in test [2] came to 80.7%; in test [3] it was 95.5%. In addition, the fluorescence slope in test [4] is -0.423 (inactive). Also, the NADPH fluorescence slope in test [5] is -7.4e-06 (inactive). Further, the slope in test [6] is 0.00563 (inactive).
Regarding `CCCC(=O)Nc1nnc(CC(=O)OCC)s1`, the cell count in test [1] turned out to be 799. The inhibition in test [1] was -7.3% (inactive); in test [3], -35.4% (inactive); in test [7], -5.88% (inactive); in test [8] it was 15.8% (inactive). Moreover, the inhibition of aggregation in test [2] was 11% (inactive). The nuclei count came to 95.6% in test [2] and 113% in test [3]. In test [4], the fluorescence slope was -0.614 (inactive). Also, in test [5], the NADPH fluorescence slope is 1.3e-05 (inactive). Also, in test [6], the slope was 0.00516 (inactive).
For `Cn1c(SCCN2CCCCC2)nnc1-c1ccccc1Br`, the cell count in test [1] turned out to be 493. For the same molecule, the inhibition in test [1] was 4.4% (inactive); in test [3], -13.3% (inactive); in test [7], 13.4% (inactive); in test [8], 13.7% (inactive). In addition, the inhibition of aggregation in test [2] was 1.1% (inactive). Further, the nuclei count in test [2] turned out to be 70.5%; in test [3] it was 98.3%. The fluorescence slope in test [4] was -0.509 (inactive). The NADPH fluorescence slope in test [5] was -3.5e-05 (inactive). Moreover, in test [6], the slope is 0.00556 (inactive).
With `CCOc1cc(-c2nc(-c3ccc(C)nc3OCC)no2)cc(OCC)c1OCC`, in test [1], the cell count amounted to 612. The inhibition is 0% (inactive) in test [1], -56.3% (inactive) in test [3], -10.9% (inactive) in test [7] and -40.1% (inactive) in test [8]. Besides, the inhibition of aggregation in test [2] was 32.3% (inactive). Moreover, the nuclei count in test [2] stood at 79.5%; in test [3] it was 117%. Moreover, the fluorescence slope in test [4] was -0.601 (inactive). In test [5], the NADPH fluorescence slope was -1.4e-05 (inactive). Moreover, the slope in test [6] is 0.00309 (inactive).
Consider `CCOC(=O)C(C)(C)Sc1nc2c(cnn2-c2ccc(C)cc2)c(=O)[nH]1`, for which the cell count in test [1] came to 387. For the same molecule, the inhibition is -1.6% (inactive) in test [1], -44.8% (inactive) in test [3], 9.78% (inactive) in test [7] and 34% (inactive) in test [8]. Moreover, in test [2], the inhibition of aggregation is -13.4% (inactive). Also, the nuclei count in test [2] and in test [3] was 106% in each case. The fluorescence slope in test [4] was -0.626 (inactive). Also, the NADPH fluorescence slope in test [5] was -2.5e-05 (inactive). Moreover, the slope in test [6] was 0.00578 (inactive).
Take `O=C(c1ccncc1)N1CCN(C(=O)c2cccs2)CC1`: in test [1], the cell count was determined as 454. Also, the inhibition is -3.3% (inactive) in test [1], 0.5% (inactive) in test [3], 12.1% (inactive) in test [7] and 14.2% (inactive) in test [8]. Further, in test [2], the inhibition of aggregation was 1.6% (inactive). The nuclei count in test [2] was determined as 110%; in test [3], 106%. In test [4], the fluorescence slope is -0.459 (inactive). Moreover, the NADPH fluorescence slope in test [5] is -3e-05 (inactive). In test [6], the slope was 0.00631 (inactive).
Turning to `COc1ccc(OC)c(S(=O)(=O)Nc2ccccc2SC)c1`, the cell count in test [1] came to 623. Besides, the inhibition in test [1] was -5% (inactive); in test [3] it was 20.9% (inactive); in test [7] it was 21% (inactive); in test [8], 24% (inactive). In addition, in test [2], the inhibition of aggregation is 20% (inactive). Further, the nuclei count in test [2] is 96.7%; in test [3] it was 85.2%. Further, the fluorescence slope in test [4] was -0.486 (inactive). The NADPH fluorescence slope in test [5] is -3.4e-05 (inactive). The slope in test [6] is 0.00443 (inactive).
Regarding `Cc1ccc(-c2noc(-c3ccccc3C(=O)NCC3CCCO3)n2)cc1` (centres undefined), in test [1], the cell count worked out at 763. For the same molecule, the inhibition in test [1] is 2% (inactive); in test [3] it was 8.3% (inactive); in test [7] it was -20% (inactive); in test [8], -30.1% (inactive). The inhibition of aggregation in test [2] was -9% (inactive). Besides, the nuclei count in test [2] came out at 110%; in test [3], 106%. Besides, the fluorescence slope in test [4] was -0.442 (inactive). Also, the NADPH fluorescence slope in test [5] is 5.9e-05 (inactive). In addition, the slope in test [6] was 0.00648 (inactive).
For `C=CCSc1nc(N)c2c(C)c(C)sc2n1`, in test [1], the cell count was 419. Moreover, the inhibition was 3% (inactive) in test [1], -20.5% (inactive) in test [3], -7.96% (inactive) in test [7] and -46.7% (inactive) in test [8]. The inhibition of aggregation in test [2] was 29.2% (inactive). For the same molecule, the nuclei count was 91.8% in test [2] and 101% in test [3]. Besides, the fluorescence slope in test [4] was -0.404 (inactive). The NADPH fluorescence slope in test [5] was 1.5e-05 (inactive). Also, in test [6], the slope was 0.000164 (inactive).
As to `O=C(c1cccs1)N1CCN=C1SCc1ccccc1`, the cell count in test [1] came to 435. In addition, the inhibition in test [1] is 3.1% (inactive); in test [3], -33.5% (inactive); in test [7], 2.79% (inactive); in test [8] it was -0.0227% (inactive). The inhibition of aggregation in test [2] was 6.2% (inactive). Moreover, the nuclei count in test [2] was found to be 106%; in test [3], 111%. The fluorescence slope in test [4] is -0.445 (inactive). In addition, the NADPH fluorescence slope in test [5] is -9.7e-05 (inactive). Further, in test [6], the slope is 0.00597 (inactive).
For `CCOC(=O)CSc1nnc(NC(=O)c2cccc(S(=O)(=O)N3CCCCC3)c2)s1`, the cell count in test [1] was 626. The inhibition was -1.1% (inactive) in test [1], 20.8% (inactive) in test [3], 12.1% (inactive) in test [7] and 26.3% (inactive) in test [8]. Further, the inhibition of aggregation in test [2] is -6.5% (inactive). The nuclei count is 107% in test [2] and 102% in test [3]. The fluorescence slope in test [4] is -0.37 (inactive). In test [5], the NADPH fluorescence slope was -9.8e-06 (inactive). For the same molecule, the slope in test [6] was 0.00424 (inactive).
Consider `Cc1cc(NS(=O)(=O)c2ccc(NC(=O)Nc3ccc4c(c3)OCO4)cc2)no1`, for which the cell count in test [1] came to 599. The inhibition in test [1] was -10.7% (inactive); in test [3] it was -96.1% (inactive); in test [7], -9.3% (inactive); in test [8], -20.7% (inactive). In addition, the inhibition of aggregation in test [2] is -12.8% (inactive). The nuclei count came to 108% in test [2] and 112% in test [3]. Moreover, the fluorescence slope in test [4] was -0.393 (inactive). The NADPH fluorescence slope in test [5] is -5.2e-05 (inactive). In addition, the slope in test [6] was 0.00596 (inactive).
`COCCNC(=O)c1cc(-c2cccs2)on1`: the cell count in test [1] was determined as 793. The inhibition is -4% (inactive) in test [1], -46.8% (inactive) in test [3], -27.2% (inactive) in test [7] and -253% (inactive) in test [8]. The inhibition of aggregation in test [2] was -19.1% (inactive). Further, the nuclei count was 116% in test [2] and 126% in test [3]. Also, the fluorescence slope in test [4] was -0.587 (inactive). Also, the NADPH fluorescence slope in test [5] is 6.5e-06 (inactive). For the same molecule, the slope in test [6] is 0.00598 (inactive).
As to `COC(=O)Nc1ccc(NC(C)=O)cc1`, the cell count in test [1] was found to be 398. Further, the inhibition in test [1] was -4.4% (inactive); in test [3] it was 6.8% (inactive); in test [7], -9.94% (inactive); in test [8] it was -5.16% (inactive). Moreover, in test [2], the inhibition of aggregation is 20.9% (inactive). Moreover, the nuclei count worked out at 82.1% in test [2] and 94.6% in test [3]. Besides, in test [4], the fluorescence slope was -0.493 (inactive). In addition, in test [5], the NADPH fluorescence slope was 6e-05 (inactive). Moreover, in test [6], the slope is 0.00538 (inactive).

In general, inhibition refers to the change of the read-out against control, counted positive when it falls.
